The entries come from a sample that favours hits as a whole.
Shiga inhibitor: A qHTS for Small Molecule Inhibitors of Shiga Toxin. Vero cells, Shiga toxin protein synthesis inhibition reporter. inhibition, % at 38.7 µM. 9.2% of 290,000 active. AID 2315, 2010; in the data active = inhibition mostly above about 28%, no sharp cut-off; inactive = mostly below about 43%
Cycloheximide cs: Cycloheximide Counterscreen for Small Molecule Inhibitors of Shiga Toxin; max response, %; cell reporter, cycloheximide protein synthesis inhibition counterscreen; 12% of 300,000 active; in the data active = max response mostly above about 13%, no sharp cut-off; inactive = mostly below about 14%; also: read at 38.3 µM for the half of the compounds with a filed dose
RE007 growth inh: qHTS Assay for Inhibitors of the HIV-1 protein Vpr; S. pombe RE007 Vpr strain, BacTiter-Glo ATP luminescence, 24 h; Potency, µM (top dose mostly 92.2 µM), hits mostly inhibitors; AID 651644, 2012; 0.21% of 360,000 active; active = well fitted falling curve with a large enough effect; inconclusive = small, poorly fitted or top-dose-only effect; inactive = no such curve, though single readings can be large or run the other way; also: nearly all actives have a fitted effect of over 50% in size
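Fission yeast RE007 carrying one integrated HIV-1 vpr copy, seeded at OD 0.01 in PMG+AL medium with 23 nL pinned compound. Grown 24 h at 30 degrees; viability read by BacTiter-Glo luminescence after 5 min.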
LmPK inhibitor: qHTS Assay for Inhibitors of Leishmania Mexicana Pyruvate Kinase (LmPK). Potency, µM (top dose mostly 57.5 µM), most hits filed as inhibitors. 0.37% of 290,000 active. AID 1721, 2009. purified LmPK, Kinase-Glo ATP luminescence, 1 h
Target sequence (Q27686 whole entry, looked up): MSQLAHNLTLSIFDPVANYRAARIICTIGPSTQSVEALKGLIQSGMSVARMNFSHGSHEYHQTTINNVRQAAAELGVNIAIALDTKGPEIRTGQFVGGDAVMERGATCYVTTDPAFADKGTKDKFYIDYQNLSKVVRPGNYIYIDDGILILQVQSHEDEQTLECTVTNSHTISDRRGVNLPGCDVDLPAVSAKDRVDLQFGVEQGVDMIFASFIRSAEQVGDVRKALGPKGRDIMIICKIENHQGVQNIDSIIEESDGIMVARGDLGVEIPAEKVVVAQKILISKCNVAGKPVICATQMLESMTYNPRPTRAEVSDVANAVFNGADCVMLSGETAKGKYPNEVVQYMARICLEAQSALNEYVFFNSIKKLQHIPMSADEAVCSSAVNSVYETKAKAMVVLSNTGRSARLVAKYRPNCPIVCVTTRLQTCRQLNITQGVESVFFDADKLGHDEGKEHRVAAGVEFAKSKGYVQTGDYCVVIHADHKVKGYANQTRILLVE
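In 50 mM imidazole pH 7.2 with 7 mM MgCl2, LmPK (0.1 nM) turned over PEP (0.5 mM) and ADP (0.1 mM) for 1 h at room temperature. Luciferase read-out of ATP.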
TbPYK inhibitor: qHTS of Trypanosoma Brucei Inhibitors | pyruvate kinase (Trypanosoma brucei), Q57TT1 | TbPYK enzyme, Kinase-Glo Plus ATP luminescence, 45 min | Potency, µM (doses to about 76.8 µM), actives largely listed as inhibitors | 0.12% of 410,000 active | AID 624173, 2012; also: nearly all actives have a fitted effect of over 50% in size
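Enzyme and substrate buffer are dispensed first and compound is pin-transferred. ADP at 130 uM final then starts the reaction, which runs 45 min at room temperature. Detection reagent is added for 10 min before luminescence is imaged.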
FBPA Giardia inh: qHTS Assay for Inhibitors of Fructose-1,6-bisphosphate Aldolase from Giardia Lamblia | A8B2U2 | 0.71% of 290,000 active | Potency, µM (titrated, usually from 59.6 µM), hits mostly inhibitors | AID 2451, 2010 | purified Giardia FBPA; also: nearly all actives have a fitted effect of over 55% in size
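Giardia FBPA (40 nM reagent) was preincubated 10 min at RT with compound (up to 57.5 uM final), then substrate plus GAPDH/TPI/NAD/arsenate coupling system with diaphorase/resazurin was added; resorufin fluorescence (525/598 nm) was read after 20 min.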
Each line names hits and unclear results; the compound was inactive in the other large screens. Unless noted, calls follow the shape of the dose curve; as a rule, active = well fitted curve in the direction sought with a large enough effect; inconclusive = small, poorly fitted or top-dose-only effect, or another doubt; inactive = no such curve, though single readings can be large; an effect the other way counts as inactive or inconclusive.

CC(=O)c1ccc(NC(=O)COC(=O)c2ccccc2N=Nc2ccc(N(C)C)cc2)cc1	Shiga inhibitor 99.2, Cycloheximide cs 49.5
CC(=O)CN1Cc2ccccc2/C1=N\C(=O)Nc1ccccc1	Cycloheximide cs 16
CCOCCn1ccc2c(OCC(=O)Nc3cc(C(F)(F)F)ccc3Cl)cccc2c1=O	none (no result: Shiga inhibitor, Cycloheximide cs, RE007 growth inh, LmPK inhibitor, FBPA Giardia inh)
CCC(C)(C)NC(=S)Nc1ccc(-c2nc3ccc(C)cc3s2)cc1	Shiga inhibitor 82, Cycloheximide cs 44 (no result: RE007 growth inh)
Clc1ccc(CN2CCC(CNc3ncnc4onc(-c5ccc(Cl)cc5)c34)CC2)cc1	none (no result: Shiga inhibitor, Cycloheximide cs, RE007 growth inh, LmPK inhibitor, FBPA Giardia inh)
Cc1ccc(OCc2cc(C(=O)N3CCCC(O)C3)no2)cn1 (configuration not stated)	Shiga inhibitor 23, Cycloheximide cs 20 (no result: FBPA Giardia inh)
CCCCOc1ccc(C2CCC(C(C)=O)C(C)C2)cc1 (configuration not stated)	Shiga inhibitor 62, Cycloheximide cs 51
CC(=O)c1c(C)[nH]c(C(=O)Nc2cccc3ccccc23)c1C	none
CN(C)C(=O)n1nnnc1Cc1ccc(-c2ccccc2)cc1	none (no result: RE007 growth inh, LmPK inhibitor, TbPYK inhibitor)
Cc1ccnc(N(C(=O)Nc2ccccc2)C2=NCC(C)(C)S2)c1	Shiga inhibitor 59, Cycloheximide cs 43
CC(C)[C@H](NC(=O)c1ccco1)C(=O)OCC(=O)NC12CC3CC(CC(C3)C1)C2	Shiga inhibitor 59, Cycloheximide cs 21
Cc1ccccc1Cn1c(C)c(CNCCCc2ccccc2)c(C(=O)O)c1C	none (no result: Shiga inhibitor, Cycloheximide cs, RE007 growth inh, LmPK inhibitor, FBPA Giardia inh)
O=C(N/N=C/c1ccoc1)c1ccc([N+](=O)[O-])cc1	none (no result: FBPA Giardia inh)
O=C(Nc1ccc(Cl)cc1)c1ccc2oc(=O)n(Cc3ccccc3)c2c1	none (no result: Shiga inhibitor, Cycloheximide cs, RE007 growth inh, LmPK inhibitor, FBPA Giardia inh)
O=c1c2c3c(sc2nc2n1CCC2)CCCCC3	none
OCCC1CN(Cc2ccccc2O)CCN1CCCc1ccccc1 (configuration not stated)	none
S=C(NCC1CC1)N/N=C/c1ccccc1Cl	Shiga inhibitor 26
Cc1cccc2nc(CSc3nc4ccccc4o3)cn12	Shiga inhibitor active, Cycloheximide cs 49.3, FBPA Giardia inh inconclusive
COCCn1c(C)cc(C(=O)COC(=O)c2ccccc2Br)c1C	none
CC(=O)Nc1ccc(NC(=O)CCCc2c[nH]c3ccccc23)cc1	none
COc1ccc(C(=O)/C=C/c2ccccc2C(F)(F)F)cc1	Cycloheximide cs 26
CCc1[nH]c(=O)c(C#N)c2c1CCCC2	none
COc1cccc(-n2cc(C(=O)NCCc3cccc(C)c3)c3ccccc3c2=O)c1	none (no result: Shiga inhibitor, Cycloheximide cs, RE007 growth inh, LmPK inhibitor, FBPA Giardia inh)
O=C(Nc1ccc(F)c(Cl)c1)C1CCCN1S(=O)(=O)c1ccc(F)cc1 (configuration not stated)	none (no result: Shiga inhibitor, Cycloheximide cs, RE007 growth inh, LmPK inhibitor, FBPA Giardia inh)
CC(C)n1nnnc1-c1cccc(Cl)c1	none
COc1cc2c(cc1OC)-c1cc(Nc3ccc4c(c3)OCCO4)nc(=O)n1CC2	Shiga inhibitor 78, Cycloheximide cs 67
Nc1nc(SCC(=O)NCCO)nc2sc3c(c12)CCCC3	none
Cc1ccc(O)c(-n2nc3ccccc3n2)c1	Shiga inhibitor 90, Cycloheximide cs 44, LmPK inhibitor inconclusive
CCCCOc1ccc(C(=O)Nc2ccc3c(c2)N(C(C)=O)CCC3)cc1	none (no result: Shiga inhibitor, Cycloheximide cs, RE007 growth inh, LmPK inhibitor, FBPA Giardia inh)
CCOC(=O)N1CCC(=NNC(=O)c2ccccc2F)CC1	Shiga inhibitor 25, Cycloheximide cs 49, TbPYK inhibitor inconclusive
COc1ccc(OC2C(O)COC2/C=C/c2ccccc2)cc1 (configuration not stated)	none (no result: Shiga inhibitor, Cycloheximide cs, RE007 growth inh, LmPK inhibitor, TbPYK inhibitor)
CC1=NN(c2ccc(C)c(C)c2)C(=O)/C1=C\C=C\c1ccc([N+](=O)[O-])o1	Shiga inhibitor 88, Cycloheximide cs 44
O=C(CSc1ccc(-c2cccc([N+](=O)[O-])c2)nn1)NC1CCCC1	none

Screening results from PubChem BioAssay.
